{"source": "PubChem BioAssay (NCATS)", "note": "Values joined by “and” are separate entries in the source; they are usually repeats but may differ in a detail not shown here. Equal values may be shown once. Inconclusive results are not listed. Where a call stands in place of a potency, no number is given. Active and inactive are the calls of the source. The call rests on the fitted dose curve; in most records, active means well fitted cell-killing curve with a large enough effect; inconclusive means small, poorly fitted or top-dose-only effect; inactive means flat fitted curve, though single readings scatter.", "data": [{"test": "Cell Viability - LYMP2-012 (AID 982);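 further: cells exposed to compound for one day before reading; nearly all actives have a fitted effect of over 55% in size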; further: potency means the concentration at half of the fitted maximal effect", "conditions": "LYMP2-012 lymphoblastoid cell viability qHTS; series mostly up to 92.2 µM", "values": [{"smiles": "CCCN(CCC)C(=O)SCC", "Potency": "inactive"}, {"smiles": "COc1ccc2nc(N)sc2c1", "Potency": "inactive"}, {"smiles": "ClCCCl", "Potency": "inactive"}, {"smiles": "CCC(O)OC(O)CC", "note": "(stereo not given)", "Potency": "inactive"}, {"smiles": "C=Cc1ccccc1Cl", "Potency": "inactive"}, {"smiles": "c1ccc2c(c1)c1cccc3ccc4cccc2c4c31", "Potency": "inactive"}, {"smiles": "Cc1cccc([N+](=O)[O-])c1C", "Potency": "inactive"}, {"smiles": "CCCCCCCCO", "Potency": "inactive"}, {"smiles": "CC(C)=CCCC(C)CCO", "note": "(stereo not given)", "Potency": "inactive"}, {"smiles": "O=[N+]([O-])c1cccc(Cl)c1Cl", "Potency": "inactive"}, {"smiles": "CCO[Si](CCCN)(OCC)OCC", "Potency": "inactive"}, {"smiles": "Clc1cc(Cl)c(Cl)cc1Cl", "Potency": "inactive"}, {"smiles": "CCO", "Potency": "inactive"}, {"smiles": "C=CC(=O)OCCOCCOCCOCCOC(=O)C=C", "Potency": "12.6 µM (active)"}, {"smiles": "Clc1cc(Cl)c(Cl)c(Cl)c1Cl", "Potency": "inactive"}, {"smiles": "CCCCC(CC)CN", "note": "(stereo not given)", "Potency": "inactive"}, {"smiles": "O=NO", "Potency": "inactive"}, {"smiles": "c1ccc2c(c1)[nH]c1ccccc12", "Potency": "inactive"}, {"smiles": "OCCNCCO", "Potency": "inactive"}, {"smiles": "Nc1ccc(Cl)cc1Cl", "Potency": "inactive"}, {"smiles": "CCC(C)c1ccccc1O", "note": "(stereo not given)", "Potency": "inactive"}, {"smiles": "CC1=CC(C)(C)Nc2ccccc21", "Potency": "inactive"}, {"smiles": "CN(C)C=O", "Potency": "inactive"}, {"smiles": "Cc1ccc(N)c([N+](=O)[O-])c1", "Potency": "inactive"}, {"smiles": "CCCCOCCO", "Potency": "inactive"}, {"smiles": "CC(=O)OC/C=C(\\C)CCC=C(C)C", "Potency": "inactive"}]}, {"test": "Cell Viability - LYMP2-014 (AID 983);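 further: cells exposed to compound for 24 h at 37 °C; nearly all actives have a fitted effect of over 50% in size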; further: potency means the concentration at half of the fitted maximal effect", "conditions": "LYMP2-014 lymphoblastoid cells, viability qHTS; series mostly up to 92.2 µM", "procedure,_shortened": "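2500 cells/well, 5 hr 37 C; cpd 24 hr 37 C, complete medium; CellTiter-Glo 30 min RT, luminescence; ATP loss = toxicity; AC50 via Hill eqn; tetraoctylammonium bromide positive control.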", "values": [{"smiles": "CCCN(CCC)C(=O)SCC", "Potency": "inactive"}, {"smiles": "COc1ccc2nc(N)sc2c1", "Potency": "inactive"}, {"smiles": "ClCCCl", "Potency": "inactive"}, {"smiles": "CCC(O)OC(O)CC", "note": "(stereo not given)", "Potency": "inactive"}, {"smiles": "C=Cc1ccccc1Cl", "Potency": "inactive"}, {"smiles": "c1ccc2c(c1)c1cccc3ccc4cccc2c4c31", "Potency": "inactive"}, {"smiles": "Cc1cccc([N+](=O)[O-])c1C", "Potency": "inactive"}, {"smiles": "CCCCCCCCO", "Potency": "inactive"}, {"smiles": "CC(C)=CCCC(C)CCO", "note": "(stereo not given)", "Potency": "inactive"}, {"smiles": "O=[N+]([O-])c1cccc(Cl)c1Cl", "Potency": "inactive"}, {"smiles": "CCO[Si](CCCN)(OCC)OCC", "Potency": "inactive"}, {"smiles": "Clc1cc(Cl)c(Cl)cc1Cl", "Potency": "inactive"}, {"smiles": "CCO", "Potency": "inactive"}, {"smiles": "C=CC(=O)OCCOCCOCCOCCOC(=O)C=C", "Potency": "20 µM (active) and 25.1 µM (active)"}, {"smiles": "Clc1cc(Cl)c(Cl)c(Cl)c1Cl", "Potency": "inactive"}, {"smiles": "CCCCC(CC)CN", "note": "(stereo not given)", "Potency": "inactive"}, {"smiles": "O=NO", "Potency": "inactive"}, {"smiles": "c1ccc2c(c1)[nH]c1ccccc12", "Potency": "inactive"}, {"smiles": "OCCNCCO", "Potency": "inactive"}, {"smiles": "Nc1ccc(Cl)cc1Cl", "Potency": "inactive"}, {"smiles": "CCC(C)c1ccccc1O", "note": "(stereo not given)", "Potency": "inactive"}, {"smiles": "CC1=CC(C)(C)Nc2ccccc21", "Potency": "inactive"}, {"smiles": "CN(C)C=O", "Potency": "inactive"}, {"smiles": "Cc1ccc(N)c([N+](=O)[O-])c1", "Potency": "inactive"}, {"smiles": "CCCCOCCO", "Potency": "inactive"}, {"smiles": "CC(=O)OC/C=C(\\C)CCC=C(C)C", "Potency": "inactive"}]}, {"test": "Cell Viability - LYMP2-016 (AID 984);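 further: cells exposed to compound for 24 hours at 37 °C; nearly all actives have a fitted effect of over 55% in size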; further: potency means the concentration at half of the fitted maximal effect", "conditions": "LYMP2-016 lymphoblastoid cell viability, qHTS; series mostly up to 92.2 µM", "procedure,_shortened": "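Cells were seeded at 2500 per well and rested 5 hr before a 24 hr compound exposure at 37 C. Viability was then gauged as cellular ATP by luciferase luminescence, with AC50 values fitted to the Hill equation.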", "values": [{"smiles": "CCCN(CCC)C(=O)SCC", "Potency": "inactive"}, {"smiles": "COc1ccc2nc(N)sc2c1", "Potency": "inactive"}, {"smiles": "ClCCCl", "Potency": "inactive"}, {"smiles": "CCC(O)OC(O)CC", "note": "(stereo not given)", "Potency": "inactive"}, {"smiles": "C=Cc1ccccc1Cl", "Potency": "inactive"}, {"smiles": "c1ccc2c(c1)c1cccc3ccc4cccc2c4c31", "Potency": "inactive"}, {"smiles": "Cc1cccc([N+](=O)[O-])c1C", "Potency": "inactive"}, {"smiles": "CCCCCCCCO", "Potency": "inactive"}, {"smiles": "CC(C)=CCCC(C)CCO", "note": "(stereo not given)", "Potency": "inactive"}, {"smiles": "O=[N+]([O-])c1cccc(Cl)c1Cl", "Potency": "inactive"}, {"smiles": "CCO[Si](CCCN)(OCC)OCC", "Potency": "inactive"}, {"smiles": "Clc1cc(Cl)c(Cl)cc1Cl", "Potency": "inactive"}, {"smiles": "CCO", "Potency": "inactive"}, {"smiles": "C=CC(=O)OCCOCCOCCOCCOC(=O)C=C", "Potency": "20 µM (active) and 15.8 µM (active)"}, {"smiles": "Clc1cc(Cl)c(Cl)c(Cl)c1Cl", "Potency": "inactive"}, {"smiles": "CCCCC(CC)CN", "note": "(stereo not given)", "Potency": "inactive"}, {"smiles": "O=NO", "Potency": "inactive"}, {"smiles": "c1ccc2c(c1)[nH]c1ccccc12", "Potency": "inactive"}, {"smiles": "OCCNCCO", "Potency": "inactive"}, {"smiles": "Nc1ccc(Cl)cc1Cl", "Potency": "inactive"}, {"smiles": "CCC(C)c1ccccc1O", "note": "(stereo not given)", "Potency": "inactive"}, {"smiles": "CC1=CC(C)(C)Nc2ccccc21", "Potency": "inactive"}, {"smiles": "CN(C)C=O", "Potency": "inactive"}, {"smiles": "Cc1ccc(N)c([N+](=O)[O-])c1", "Potency": "inactive"}, {"smiles": "CCCCOCCO", "Potency": "inactive"}, {"smiles": "CC(=O)OC/C=C(\\C)CCC=C(C)C", "Potency": "inactive"}]}, {"test": "Cell Viability - LYMP2-018 (AID 985); further: nearly all actives have a fitted effect of over 50% in size; further: potency means the concentration at half of the fitted maximal effect", "conditions": "LYMP2-018 lymphoblastoid cells, viability (qHTS); series mostly up to 92.2 µM", "procedure,_shortened": "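2500 cells/well; 5 hr 37 C; cmpd 24 hr 37 C, complete medium; CellTiter-Glo 30 min RT; luminescence. Tetraoctylammonium bromide positive control. AC50 via Hill fit.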", "values": [{"smiles": "CCCN(CCC)C(=O)SCC", "Potency": "inactive"}, {"smiles": "COc1ccc2nc(N)sc2c1", "Potency": "inactive"}, {"smiles": "ClCCCl", "Potency": "inactive"}, {"smiles": "CCC(O)OC(O)CC", "note": "(stereo not given)", "Potency": "inactive"}, {"smiles": "C=Cc1ccccc1Cl", "Potency": "inactive"}, {"smiles": "c1ccc2c(c1)c1cccc3ccc4cccc2c4c31", "Potency": "inactive"}, {"smiles": "Cc1cccc([N+](=O)[O-])c1C", "Potency": "inactive"}, {"smiles": "CCCCCCCCO", "Potency": "inactive"}, {"smiles": "CC(C)=CCCC(C)CCO", "note": "(stereo not given)", "Potency": "inactive"}, {"smiles": "O=[N+]([O-])c1cccc(Cl)c1Cl", "Potency": "inactive"}, {"smiles": "CCO[Si](CCCN)(OCC)OCC", "Potency": "inactive"}, {"smiles": "Clc1cc(Cl)c(Cl)cc1Cl", "Potency": "inactive"}, {"smiles": "CCO", "Potency": "inactive"}, {"smiles": "C=CC(=O)OCCOCCOCCOCCOC(=O)C=C", "Potency": "15.8 µM (active)"}, {"smiles": "Clc1cc(Cl)c(Cl)c(Cl)c1Cl", "Potency": "inactive"}, {"smiles": "CCCCC(CC)CN", "note": "(stereo not given)", "Potency": "inactive"}, {"smiles": "O=NO", "Potency": "inactive"}, {"smiles": "c1ccc2c(c1)[nH]c1ccccc12", "Potency": "inactive"}, {"smiles": "OCCNCCO", "Potency": "inactive"}, {"smiles": "Nc1ccc(Cl)cc1Cl", "Potency": "inactive"}, {"smiles": "CCC(C)c1ccccc1O", "note": "(stereo not given)", "Potency": "inactive"}, {"smiles": "CC1=CC(C)(C)Nc2ccccc21", "Potency": "inactive"}, {"smiles": "CN(C)C=O", "Potency": "inactive"}, {"smiles": "Cc1ccc(N)c([N+](=O)[O-])c1", "Potency": "inactive"}, {"smiles": "CCCCOCCO", "Potency": "inactive"}, {"smiles": "CC(=O)OC/C=C(\\C)CCC=C(C)C", "Potency": "inactive"}]}, {"test": "Cell Viability - LYMP2-020 (AID 986);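 further: cells exposed to compound for 24 h at 37 °C; nearly all actives have a fitted effect of over 55% in size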", "conditions": "series mostly up to 92.2 µM", "procedure,_shortened": "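qHTS, 2500 cells/well; 5 hr then 24 hr compound exposure, 37 C; CellTiter-Glo luminescence after 30 min RT; ATP decrease taken as cytotoxicity; AC50 via Hill equation; tetraoctylammonium bromide positive control.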", "values": [{"smiles": "COc1ccc2nc(N)sc2c1", "Potency": "inactive"}, {"smiles": "ClCCCl", "Potency": "inactive"}, {"smiles": "C=Cc1ccccc1Cl", "Potency": "inactive"}, {"smiles": "CC(C)=CCCC(C)CCO", "note": "(stereo not given)", "Potency": "inactive"}, {"smiles": "O=[N+]([O-])c1cccc(Cl)c1Cl", "Potency": "inactive"}, {"smiles": "CCO[Si](CCCN)(OCC)OCC", "Potency": "inactive"}, {"smiles": "CCO", "Potency": "inactive"}, {"smiles": "O=NO", "Potency": "inactive"}, {"smiles": "c1ccc2c(c1)[nH]c1ccccc12", "Potency": "inactive"}, {"smiles": "CCCCOCCO", "Potency": "inactive"}, {"smiles": "CC(=O)OC/C=C(\\C)CCC=C(C)C", "Potency": "inactive"}]}]}
